Values joined by “and” are separate entries in the source; they are usually repeats but may differ in a detail not shown here. Equal entries are not always repeated. About 2,000 (36%) of roughly 5,500 compounds were called active. Not shown: some 18% with an inconclusive outcome. Rule as the data show it: active = normalized growth mostly below about 0.91 (no sharp cut-off); inconclusive = no clear call, values can overlap the other calls; inactive = mostly above about 0.92. The list shows a part of the results.
Assay: chemical genetic growth profiling, strain panel (AID 1159580);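 also: tested at 20 µM; growth read once vehicle control cultures reached saturation at 30 °C; 1 = growth at the plate median or of vehicle wells; lower values mean less growth of the strain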
Conditions: S. cerevisiae deletion strains, growth OD

Measured: normalized growth

COC[C@]12CN(C=O)C3[C@@H]4[C@H](OC)C1[C@]3(C1CC3(O)C(OC)C(O)C4(OC(C)=O)C1C3OC(=O)c1ccccc1)[C@@H](OC)C[C@H]2O (stereo not given in full)
inactive: locus YAL021C, strain ccr4, hits give low values 1.02 | locus YAL026C, strain drs2, hits give low values 1.01 | locus YAL030W, strain snc1, hits give low values 1.01 | locus YBL061C, strain skt5, hits give low values 1.01 | locus YBR009C, strain hhf1, hits give low values 1.01 | locus YBR021W, strain FUR4, hits give low values 0.995 | locus YBR023C, strain chs3, hits give low values 1.01 | locus YBR171W, strain sec66, hits give low values 1.03 | locus YBR229C, strain ROT2, hits give low values 1.01 | locus YBR231C, strain swc5, hits give low values 1.01 | locus YBR279W, strain paf1, hits give low values 1.01 | locus YCL011C, strain gbp2, hits give low values 1.01 | locus YCL016C, strain dcc1, hits give low values 1.01 | locus YCL029C, strain bik1, hits give low values 0.997 | locus YCL061C, strain MRC1, hits give low values 1.02 | locus YCL069W, strain vba3, hits give low values 1.01 | locus YCR088W, strain abp1, hits give low values 1.01 | locus YDL005C, strain med2, hits give low values 1.02 | locus YDL035C, strain GPR1, hits give low values 1.01 | locus YDL040C, strain nat1, hits give low values 1.01 | locus YDL074C, strain BRE1, hits give low values 1.03 | locus YDL101C, strain DUN1, hits give low values 1.02 | locus YDL185W, strain tfp1, hits give low values 1.01 | locus YDL192W, strain arf1, hits give low values 1 | locus YDR001C, strain nth1, hits give low values 1.01 | locus YDR069C, strain doa4, hits give low values 1.02 | locus YDR101C, strain arx1, hits give low values 0.99 | locus YDR137W, strain rgp1, hits give low values 1.01 | locus YDR159W, strain sac3, hits give low values 1.01 | locus YDR162C, strain NBP2, hits give low values 1.02 | locus YDR195W, strain ref2 1.01 | locus YDR297W, strain sur2, hits give low values 1 | locus YDR318W, strain mcm21, hits give low values 1.01 | locus YDR334W, strain swr1, hits give low values 1.01 | locus YDR335W, strain msn5, hits give low values 0.998 | locus YDR388W, hits give low values 0.998 | locus YDR392W, strain spt3, hits give low values 1.01 | locus YDR502C, strain sam2, hits give low values 1.02 | locus YEL003W, strain gim4, hits give low values 1.01 | locus YEL037C, strain rad23, hits give low values 1 | locus YEL061C, strain CIN8 (second series), hits give low values 1 | locus YEL061C, strain CIN8, hits give low values 1.01 | locus YER015W, strain faa2, hits give low values 1.01 | locus YER016W, strain bim1, hits give low values 1.03 | locus YER110C, hits give low values 1.01 | locus YER111C, strain swi4, hits give low values 1.01 | locus YER155C, strain BEM2 (second series), hits give low values 1.03 | locus YER155C, strain BEM2, hits give low values 0.995 | locus YER167W, strain BCK2, hits give low values 1.01 | locus YFR010W, strain ubp6, hits give low values 1.02 | locus YGL078C, strain dbp3, hits give low values 1.02 | locus YGL086W, strain mad1, hits give low values 1.01 | locus YGL167C, strain pmr1, hits give low values 1.02 | locus YGL173C, strain kem1, hits give low values 1.01 | locus YGL227W, strain vid30, hits give low values 1.01 | locus YGL240W, strain doc1, hits give low values 1.01 | locus YGL248W, strain PDE1, hits give low values 1.02 | locus YGL253W, strain hxk2, hits give low values 1.02 | locus YGR135W, strain pre9, hits give low values 1.02 | locus YGR252W, strain gcn5, hits give low values 1.02 | locus YHR013C, strain ard1, hits give low values 1.01 | locus YHR027C, strain rpn1, hits give low values 1.01 | locus YHR030C, strain SLT2, hits give low values 1 and 1.05 | locus YHR079C, strain IRE1 (second series), hits give low values 1.01 | locus YHR079C, strain IRE1, hits give low values 1.04 | locus YHR094C, strain hxt1, hits give low values 1.01 | locus YHR129C, strain ARP1, hits give low values 1 | locus YHR142W, strain chs7, hits give low values 0.999 | locus YHR200W, strain rpn10, hits give low values 1.01 | locus YIL066C, strain RNR3, hits give low values 1.01 | locus YIL073C, strain SPO22, hits give low values 1.04 | locus YIL125W, strain kgd1, hits give low values 0.999 | locus YIR030C, strain dcg1, hits give low values 1 | locus YJL092W, strain hpr5, hits give low values 1.01 | locus YJL095W, strain BCK1 (second series), hits give low values 1.02 | locus YJL095W, strain BCK1, hits give low values 1.04 and 1.02 | locus YJL115W, strain asf1, hits give low values 0.997 | locus YJL129C, strain trk1, hits give low values 1.02 | locus YJL134W, strain LCB3, hits give low values 1.01 | locus YJL154C, strain vps35, hits give low values 1.01 | locus YJL164C, strain tpk1, hits give low values 1.01 | locus YJL166W, strain qcr8, hits give low values 1.01 | locus YJL168C, strain set2, hits give low values 0.997 | locus YJL187C, strain SWE1 (second series), hits give low values 1.03 | locus YJL187C, strain SWE1, hits give low values 1.01

— PubChem BioAssay AID1159580 (chemical genetic matrix, 2015)
